Screening results as filed in PubChem.
Only some compounds are listed: those with a hit (about 2.1% of all), similar ones and a draw of the others.
FUS yeast rescue: rescues growth of FUS-expressing yeast. S. cerevisiae FUS-expressing, growth rescue, OD600, 24 h. Potency, µM (series often up to 76.6 µM), most hits filed as activators. actives 0.24% (n = 390,000);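 further: plate controls were DMSO vehicle for no effect and reference control for full effect; nearly all actives have a fitted effect of over 55% in size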
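Cultures pregrown in 2.5% raffinose medium are shifted to minimal medium containing 2% galactose to express toxic FUS. Compounds are tested at several concentrations. After 24hr at 30C, growth is quantified at 600 nm absorbance.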
TSG101-PTAP inh: blocks PTAP/TSG101 interaction to inhibit HIV-1 budding | Q99816 | Potency, µM (doses to about 115 µM), for inactives: at the highest dose activity change, negative = inhibition, usual class: inhibitors | Fluorescence polarization, FITC-PTAP peptide / Tsg101 binding | AID 493005 | 340,000 tested, under 10 active; active means well fitted inhibition curve with a large enough effect in the main read-out, with a control signal flat, not every such curve was filed as active; inconclusive means small, poorly fitted or top-dose-only effect, or effect the other way, or a change in a side signal; inactive means no such curve, though single readings can be large or run the other way; further: % of control where 0% means no effect
Target sequence (Q99816 whole entry, looked up): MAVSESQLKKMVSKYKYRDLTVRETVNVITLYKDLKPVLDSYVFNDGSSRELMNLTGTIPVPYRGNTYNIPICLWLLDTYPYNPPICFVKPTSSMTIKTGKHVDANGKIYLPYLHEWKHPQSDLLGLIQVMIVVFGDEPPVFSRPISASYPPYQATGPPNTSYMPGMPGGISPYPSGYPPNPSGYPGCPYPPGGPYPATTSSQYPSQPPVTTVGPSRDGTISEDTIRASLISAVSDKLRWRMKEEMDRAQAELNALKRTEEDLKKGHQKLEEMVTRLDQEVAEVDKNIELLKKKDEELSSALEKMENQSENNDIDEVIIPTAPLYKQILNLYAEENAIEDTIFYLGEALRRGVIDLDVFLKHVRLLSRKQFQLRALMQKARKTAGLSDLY
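Fluorescence anisotropy tracks displacement of a FITC-tagged PTAP peptide (50 nM) from the Tsg101 binding domain (10 uM), following a 20 min room-temperature incubation at pH 7.5.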
aSyn yeast inh: inhibitors of alpha-synuclein toxicity in yeast. Yeast expressing alpha-synuclein, growth rescue, BacTiter-Glo, 24 h. Potency, µM (doses to about 46.1 µM), for the others: at the top dose growth rescue (activation), usual class: activators. actives 0.14% (n = 370,000); further: % of control where 0% means no effect; nearly all actives have a fitted effect of over 65% in size
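Galactose-induced alpha-syn yeast (OD600=0.02, raffinose-pregrown) + pinned cpd, 24 hr, 30 deg C; growth by BacTiter-Glo luminescence. Growth restoration scores as activation.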
Abeta rescue: compounds reversing amyloid beta toxicity in yeast | yeast expressing A-beta42, growth rescue, OD600, 48 h; response scale: 0% DMSO, 100% iron-clioquinol control | Potency, µM (top dose mostly 46.1 µM), usual class: activators | actives 0.063% (n = 410,000) | AID 1347071; further: nearly all actives have a fitted effect of over 55% in size
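Growth rescue measured by 600 nm absorbance after 48 h yeast culture at 30 C with compound. Values normalized between DMSO and an equimolar ferric chloride plus clioquinol control.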
TDP-43 yeast inh: inhibitors of TDP-43 toxicity in yeast; Potency, µM (highest dose often 46.1 µM), inactives show top-dose growth rescue (activation), usual class: activators; TDP-43 expressing yeast growth rescue, BacTiter-Glo, 24 h; actives 1.8% (n = 410,000); further: % of control where 0% means no effect; nearly all actives have a fitted effect of over 50% in size
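Cell-based yeast growth screen: TDP-43 expression induced in galactose, inoculum OD600=0.02 after raffinose pregrowth to mid-log. Read-out BacTiter-Glo luminescence at 24 hr, 30 deg C; inhibition of toxicity seen as signal increase.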
Active calls of the source: *; i = inactive; ? = inconclusive; · = no result given; [ ] = remark or other dose. Unless noted, the call rests on the fitted dose curve; in most records, active means well fitted curve in the direction sought with a large enough effect; inconclusive means small, poorly fitted or top-dose-only effect, or another doubt; inactive means no such curve, though single readings can be large; an effect the other way counts as inactive or inconclusive. Potency means the concentration at half of the fitted maximal effect.

SMILES	FUS yeast rescue	TSG101-PTAP inh	aSyn yeast inh	Abeta rescue	TDP-43 yeast inh
O=C1c2sc3nc4n(c(=O)c3c2CCC1Br)CCCCC4 (centres undefined)	?	-0.4%	9.4%	i	12.6µM*
Cc1cccc(NC(=O)/C(=C\c2ccco2)NC(=O)c2cccs2)c1	i	-7.0%	0.5%	i	13.2%
COc1cccc(NC(=O)c2oc3ccc(S(=O)(=O)N(C)C4CCCCC4)cc3c2C)c1	i	·	·	i	27.0%
COc1ccc2c(c1)sc1ncc(C(=O)NCc3cccc(C)c3)c(=O)n12	i	·	·	i	0.0%
O=C(COC(=O)c1ccc2c(c1[N+](=O)[O-])C(=O)c1ccccc1C2=O)NC1CC1	i	-13.7%	-45.5%	i	3.55µM*
CCCN1C(=O)C(O)(CC(=O)c2ccc(CC)cc2)c2ccccc21 (centres undefined)	i	·	·	i	15.4%
O=S(=O)(NNC(=S)Nc1ccc(S(=O)(=O)Nc2ncccn2)cc1)c1ccc(Br)cc1	i	-2.1%	?	i	3.98µM*
Nc1nc(N)c2[nH]c(-c3ccccc3)nc2n1	i	-2.6%	-11.5%	i	12.6µM*
c1ccc(-c2nc(SCC3CCCCO3)n[nH]2)cc1 (centres undefined)	·	·	0.8%	·	·
Cc1cc(C)c2sc(NNC(=O)c3ccc(S(=O)(=O)N4CCc5ccccc5C4)cc3)nc2c1	?	-8.5%	4.7%	i	7.94µM*
CC[C@@H](C)[C@@H](C(=O)Nc1ccc(C)cc1)N1Cc2ccccc2C1=O	?	·	·	i	?
O=C(CSc1ncccn1)N/N=C/c1ccc(OC2CSC2)cc1	i	-0.4%	6.2%	i	11.2µM*
Cc1ccc(-c2ccc(=O)n(Cc3cccc(Br)c3)n2)cc1	?	-4.6%	22.4µM*	i	3.8%
C=CCNC(=O)c1ccc(CSc2nc3ccccc3s2)cc1	i	-2.7%	-3.9%	i	17.8µM*
O=C(OCc1cc(=O)n2nc(-c3cccs3)sc2n1)c1ccc(F)cc1	i	·	·	i	5.3%
Cc1nc(Cl)sc1C(=O)Nc1ccc(C(C)(C)C)cc1	i	-1.1%	-11.6%	i	11.2µM*
Cc1c(C(=O)Nc2ccc(-c3nc4cc(Cl)ccc4o3)cc2)oc2ccccc12	i	·	·	i	0.9%
O=C(NCc1ccccc1F)c1sc2ncccc2c1-n1cccc1	i	·	·	i	20µM*
C=CCN(CC#Cc1ccccc1)Cc1ccc(OC)cc1	i	·	·	·	·
Cc1ccc(C(=O)c2cc([N+](=O)[O-])ccc2N2CCOCC2)cc1	·	-1.7%	14.4%	i	35.5µM*
S=c1[nH]c2ccccc2n1Cc1ccccc1	i	-1.6%	11.1%	11.2µM*	?
O=C1CCCc2c1sc1nc3n(c(=O)c21)CCCCC3	i	-4.5%	-2.1%	i	20.6%
O=C(NCc1ccccc1Cl)c1ccc2c(c1)ncn2-c1cccc(F)c1	?	·	·	i	·
CCOC(=O)c1c(C)[nH]c(C)c1S(=O)(=O)N(C)CC(=O)NCc1ccc(Cl)cc1	i	·	·	i	-14.4%
N#CC(C(=O)OC1CCCCC1)c1nc2ccccc2nc1N1CCOCC1 (centres undefined)	i	?	-3.8%	i	-5.4%
SMILES	FUS yeast rescue	TSG101-PTAP inh	aSyn yeast inh	Abeta rescue	TDP-43 yeast inh
CCCCCC(=O)NC1CCCCN(Cc2cccc(Cl)c2)C1=O (centres undefined)	i	·	·	·	·
Cc1ccc2c(/C=C/c3ccc(N(C)C)cc3)ccnc2c1	·	·	-14.1%	·	·
O=C1Cc2ccccc2C(=O)N1OCc1ccc(Cl)cc1	i	-6.6%	1.7%	i	?
C/C(=N/NC(N)=S)c1cc2ccc(O)cc2oc1=O	i	15.6%	-6.2%	11.2µM*	19.7%
CC1C(=O)N(Cc2cn(CCC3OCCO3)nn2)CCS(=O)(=O)N1Cc1ccc(-c2ccc(Cl)cc2)cc1 (centres undefined)	?	·	1.0%	i	28.2µM*
COc1ccc(C2=Nn3c(nnc3-c3ccco3)SC2)cc1	i	-9.4%	7.2%	i	22.4µM*
CCN(CC)C(=O)CSc1nc(N)c(C#N)c(-c2cccs2)c1C#N	i	2.5%	-6.4%	i	13.0%
CCc1ccc(Nc2ncnc3nc[nH]c23)cc1	i	-6.3%	-5.0%	i	-20.0%
CN(C)c1ccc(C(=O)OCc2cc(=O)n3ccsc3n2)cc1	i	1.2%	1.3%	i	?
CC(=O)c1ccc(OC2(C)CCN(Cc3csc4ccccc34)C2)cc1 (centres undefined)	i	·	3.9%	i	?
CCN1C(=O)[C@@H]2[C@@H](c3ccc(-c4ccc(Cl)c(Cl)c4)cc3)N3CCC[C@@]3(C(=O)OC)[C@@H]2C1=O	20µM*	0.1%	1.8%	i	14.1%
O=S(=O)(NCCc1ccncc1)c1ccc(Br)cc1	i	-2.4%	-1.4%	i	6.4%
Nc1c(Cl)cnc(C(Cl)(Cl)Cl)c1Cl	i	-1.6%	-0.1%	i	12.6µM*
S=c1[nH]nc(COc2ccc3ccccc3c2)o1	i	-4.5%	-6.9%	i	11.2µM*
COc1ccc(NC(=O)NCCCN2CCCC2=O)c(OC)c1	i	0.1%	·	i	0.001µM*
O=C(NC(=S)N1CCN(c2nc(-c3ccccc3)cs2)CC1)c1cncc(Br)c1	i	-5.7%	?	?	15.8µM*
COc1cc(OC)cc(C(=O)O/N=C(\N)c2cccc(C)c2)c1	i	-8.4%	-49.1%	i	?
COCCCNC(=S)N1CCN(c2nc(-c3ccccc3)cs2)CC1	i	-8.5%	-4.6%	?	35.5µM*
COc1ccccc1NC(=O)CSc1nnc(NC(=O)Nc2ccc(C)cc2)s1	i	·	·	i	?
CCCOc1ccc(NC(=O)CC2C(=O)OCC3CCCCN32)cc1 (centres undefined)	i	-0.9%	3.2%	i	35.5µM*
O=C(COc1cc(F)ccc1[N+](=O)[O-])NCCCc1ccccc1	i	-1.7%	13.1%	i	12.6µM*
